Measurements published in PubChem BioAssay AID1159580 (chemical genetic matrix, 2015).
Several values for one entry are separate records, joined by “and”; a condition that tells them apart may be missing. Identical values can stand only once. Screen size: about 5,500 compounds; about 2,000 (36%) were called active. Inconclusive results (about 18%) are left out. Rule as the data show it: active = normalized growth mostly below about 0.91 (no sharp cut-off); inconclusive = no clear call, values can overlap the other calls; inactive = mostly above about 0.92. This is one part of the list.

Assay: chemical genetic growth profiling, strain panel (AID 1159580);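 also: tested at 20 µM; growth read once vehicle control cultures reached saturation at 30 °C; 1 = growth at the plate median or of vehicle wells; lower values mean less growth of the strain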
Conditions: S. cerevisiae deletion strains, growth OD

Measured: normalized growth

CCCN(CCC)c1c([N+](=O)[O-])cc(C(F)(F)F)cc1[N+](=O)[O-]
inactive: locus YAL013W, strain DEP1, active compounds read low 1.02 | locus YAL021C, strain ccr4, active compounds read low 1 | locus YAL026C, strain drs2, active compounds read low 0.999 | locus YAL030W, strain snc1, active compounds read low 1 | locus YBL061C, strain skt5, active compounds read low 1.01 | locus YBR009C, strain hhf1, active compounds read low 0.995 | locus YBR021W, strain FUR4, active compounds read low 1.03 | locus YBR023C, strain chs3, active compounds read low 1.01 | locus YBR171W, strain sec66, active compounds read low 0.985 | locus YBR229C, strain ROT2, active compounds read low 1 | locus YBR231C, strain swc5, active compounds read low 1.02 | locus YBR279W, strain paf1, active compounds read low 1.01 | locus YCL011C, strain gbp2, active compounds read low 0.97 | locus YCL016C, strain dcc1, active compounds read low 1 | locus YCL029C, strain bik1, active compounds read low 1.01 | locus YCL061C, strain MRC1, active compounds read low 0.984 | locus YCL069W, strain vba3, active compounds read low 0.977 | locus YCR088W, strain abp1, active compounds read low 0.976 | locus YDL005C, strain med2, active compounds read low 1.01 | locus YDL035C, strain GPR1, active compounds read low 1.04 | locus YDL040C, strain nat1, active compounds read low 1 | locus YDL074C, strain BRE1, active compounds read low 1.04 | locus YDL101C, strain DUN1, active compounds read low 0.997 | locus YDL134C, strain PPH21, active compounds read low 0.995 | locus YDL185W, strain tfp1, active compounds read low 1.02 | locus YDL192W, strain arf1, active compounds read low 1.02 | locus YDR001C, strain nth1, active compounds read low 0.981 | locus YDR069C, strain doa4, active compounds read low 1.02 | locus YDR101C, strain arx1, active compounds read low 1.01 | locus YDR137W, strain rgp1, active compounds read low 0.957 | locus YDR150W, strain NUM1, active compounds read low 1.02 | locus YDR159W, strain sac3, active compounds read low 0.989 | locus YDR162C, strain NBP2, active compounds read low 1 | locus YDR195W, strain ref2 0.987 | locus YDR297W, strain sur2, active compounds read low 1 | locus YDR318W, strain mcm21, active compounds read low 1.01 | locus YDR334W, strain swr1, active compounds read low 0.994 | locus YDR335W, strain msn5, active compounds read low 1.01 | locus YDR388W, active compounds read low 1 | locus YDR392W, strain spt3, active compounds read low 0.919 | locus YDR502C, strain sam2, active compounds read low 1.02 | locus YEL003W, strain gim4, active compounds read low 0.974 | locus YEL037C, strain rad23, active compounds read low 0.988 | locus YEL061C, strain CIN8 (second series), active compounds read low 0.981 | locus YEL061C, strain CIN8, active compounds read low 1.01 | locus YER015W, strain faa2, active compounds read low 1.01 | locus YER016W, strain bim1, active compounds read low 1 | locus YER110C, active compounds read low 1.01 | locus YER111C, strain swi4, active compounds read low 0.98 | locus YER155C, strain BEM2 (second series), active compounds read low 1 | locus YER155C, strain BEM2, active compounds read low 1.01 | locus YER167W, strain BCK2, active compounds read low 0.997 | locus YFR010W, strain ubp6, active compounds read low 0.996 | locus YGL078C, strain dbp3, active compounds read low 1.01 | locus YGL086W, strain mad1, active compounds read low 1.01 | locus YGL167C, strain pmr1, active compounds read low 1.01 | locus YGL173C, strain kem1, active compounds read low 1.02 | locus YGL227W, strain vid30, active compounds read low 0.982 | locus YGL240W, strain doc1, active compounds read low 1.05 | locus YGL248W, strain PDE1, active compounds read low 0.99 | locus YGL253W, strain hxk2, active compounds read low 1.01 | locus YGR078C, strain PAC10, active compounds read low 1.02 | locus YGR135W, strain pre9, active compounds read low 1.02 | locus YGR229C, strain SMI1, active compounds read low 1.01 | locus YGR252W, strain gcn5, active compounds read low 1.05 | locus YHR013C, strain ard1, active compounds read low 1.06 | locus YHR027C, strain rpn1, active compounds read low 1.03 | locus YHR030C, strain SLT2, active compounds read low 1.01 and 0.97 | locus YHR079C, strain IRE1 (second series), active compounds read low 1.02 | locus YHR079C, strain IRE1, active compounds read low 0.979 | locus YHR094C, strain hxt1, active compounds read low 1.01 | locus YHR129C, strain ARP1, active compounds read low 0.99 | locus YHR142W, strain chs7, active compounds read low 0.975 | locus YHR200W, strain rpn10, active compounds read low 1.01 | locus YIL066C, strain RNR3, active compounds read low 1.02 | locus YIL073C, strain SPO22, active compounds read low 1.04 | locus YIL125W, strain kgd1, active compounds read low 1 | locus YIR030C, strain dcg1, active compounds read low 1.01 | locus YJL092W, strain hpr5, active compounds read low 0.976 | locus YJL095W, strain BCK1 (second series), active compounds read low 1.01 | locus YJL095W, strain BCK1, active compounds read low 0.99 and 0.98 | locus YJL115W, strain asf1, active compounds read low 0.998 | locus YJL129C, strain trk1, active compounds read low 0.96 | locus YJL134W, strain LCB3, active compounds read low 1 | locus YJL154C, strain vps35, active compounds read low 0.978 | locus YJL164C, strain tpk1, active compounds read low 0.991 | locus YJL166W, strain qcr8, active compounds read low 1.02 | locus YJL168C, strain set2, active compounds read low 1.01 | locus YJL187C, strain SWE1 (second series), active compounds read low 1.02 | locus YJL187C, strain SWE1, active compounds read low 1.01 | locus YJR043C, strain POL32, active compounds read low 1.01 | locus YJR066W, strain TOR1, active compounds read low 0.914
